This passage reports Potency results from PubChem BioAssay (Tox21).

Values joined by “and” are separate entries in the source; they are usually repeats but may differ in a detail not shown here. Identical values can stand only once. Inconclusive results are not listed. Active and inactive are the calls of the source. Unless noted, calls come from the whole dose curve; as a rule, active = well fitted curve in the direction sought with a large enough effect in the repeat runs; inconclusive = weak or mixed curves; inactive = no such curve, though single readings can be large; an effect the other way counts as inactive or inconclusive.

Assay [1] is described as follows: qHTS assay to identify small molecule agonists of the farnesoid-X-receptor (FXR) signaling pathway - cell viability counter screen (AID 743218). Note: nearly all actives have a fitted effect of over 45% in size. Note: potency is the fitted concentration of half-maximal effect. Summed up: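 Viability of FXR-bla HEK 293T cells is measured by ATP-based CellTiter-Glo luminescence following 16 h compound treatment at 37 C and a prior 2 h room-temperature beta-lactamase substrate step.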
Background: Quantitative high-throughput screening tests each substance at several concentrations.

Assay [2] is described as follows: qHTS assay to identify small molecule agonists of the NFkB signaling pathway - cell viability counter screen (AID 1159515; calls by dose curve; note: nearly all actives have a fitted effect of over 55% in size; note: potency is the fitted concentration of half-maximal effect). Summed up:
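Parallel cytotoxicity counter screen in ME-180 cells carrying an NFkB-response-element beta-lactamase reporter, 2,000 cells/well. Compound exposure lasted 5 hr at 37 C, 5% CO2. Cell viability was quantified by CellTiter-Glo luminescence.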

The nature of assay [3]: qHTS assay to identify small molecule agonists of the endoplasmic reticulum stress response signaling pathway - cell viability counter screen (AID 1159517; calls by dose curve; note: nearly all actives have a fitted effect of over 50% in size; note: potency is the fitted concentration of half-maximal effect). The procedure, abridged: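 ESRE-bla HeLa cells (1,500/well) were plated overnight at 37 C and exposed to compounds for 5 hr. After the 2 hr beta-lactamase substrate read, CellTiter-Glo went into the same wells, and luminescence was read after 30 min at room temperature.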

Assay [4] in a line: qHTS assay to identify small molecule antagonists of the retinoid-related orphan receptor gamma (ROR-gamma) signaling pathway - cell viability counter screen (AID 1159520). Note: nearly all actives have a fitted effect of over 50% in size. Note: potency is the fitted concentration of half-maximal effect. The procedure, abridged:
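Cytotoxicity was read from cellular ATP (CellTiter-Glo luminescence) after 16 hr at 37 C with 1 uM doxycycline induction. The inducer was added 2 hr after compound transfer to Tet-on ROR gamma CHO cells.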

The target of assay [5] is Nuclear receptor ROR-gamma (Homo sapiens) (UniProt P51449). The assay is described as follows: qHTS assay to identify small molecule antagonists of the retinoid-related orphan receptor gamma (ROR-gamma) signaling pathway (AID 1159521; note: nearly all actives have a fitted effect of over 50% in size; note: potency is the fitted concentration of half-maximal effect). The procedure, abridged:
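Tet-on RORγ CHO cells carrying a ROR response element–luciferase reporter were pretreated with compounds for 2 h, then induced with 1 uM (final) doxycycline hyclate for 16 h at 37 C. Antagonism was read as decreased ONE-Glo luminescence.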

Assay [6] can be described thus: qHTS assay to identify small molecule agonists of the AP-1 signaling pathway - cell viability counter screen (AID 1159525; calls by dose curve; note: nearly all actives have a fitted effect of over 55% in size; note: potency is the fitted concentration of half-maximal effect). The procedure, abridged:
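Intracellular ATP by Cell Titer Glo luminescence (30 min, RT) in the same ME-180 AP-1-bla wells after the 5 h compound exposure at 37 °C. Normalised to tetra n-octyl ammonium bromide and DMSO controls.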

Assay [7] in a line: qHTS assay to identify small molecule agonists of the AP-1 signaling pathway (AID 1159526; calls by dose curve).
Assay [8] addresses Peroxisome proliferator-activated receptor delta (Homo sapiens) (UniProt Q03181). The assay is described as follows: qHTS assay to identify small molecule agonists of the peroxisome proliferator-activated receptor delta (PPARd) signaling pathway (AID 743212; calls by dose curve). Summed up:
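Beta-lactamase reporter readout: a ratiometric FRET signal from the LiveBLAzer substrate after 2 h at room temperature. Compound exposure at 37 °C in PPARδ-bla HEK293H cells driven by an upstream activator sequence.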

Assay [9] can be described thus: qHTS assay to identify small molecule antagonists of the peroxisome proliferator-activated receptor delta (PPARd) signaling pathway - cell viability counter screen (AID 743213). Note: nearly all actives have a fitted effect of over 50% in size. Note: potency is the fitted concentration of half-maximal effect. The procedure, abridged:
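Agonist-stimulated (L165041, 300 nM final) HEK293H PPARd UAS-bla cells are exposed to compounds for 17 h at 37 C, and ATP-based luminescence (CellTiter-Glo) from the same wells reports cytotoxicity.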

For assay [10], the target named is Peroxisome proliferator-activated receptor delta (Homo sapiens) (UniProt Q03181). The assay is described as follows: qHTS assay to identify small molecule antagonists of the peroxisome proliferator-activated receptor delta (PPARd) signaling pathway (AID 743215; active = well fitted inhibition curve with a large enough effect in the signal ratio in the repeat runs, not every such curve was filed as active; the % refers to the signal ratio; note: series mostly up to about 62 µM). The procedure, abridged:
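Plated HEK293H PPARd-bla cells rested 5 h at 37 C and 5% CO2. Compound, then agonist L165041 at 300 nM final, was added; 17 h at 37 C followed. Substrate loading, 2 h room temperature, fluorescence measured.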

The nature of assay [11]: qHTS assay to identify small molecule antagonists of the farnesoid-X-receptor (FXR) signaling pathway - cell viability counter screen (AID 743221; active = well fitted cell-killing curve with a large enough effect in the repeat runs, not every such curve was filed as active; note: nearly all actives have a fitted effect of over 50% in size). Summed up: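 FXR-UAS-bla HEK 293T cells were treated with test compounds plus chenodeoxycholic acid (50 uM final) for 16 h at 37 C. Cell viability in the same wells was then read as CellTiter-Glo luminescence after 30 min at room temperature.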

The target of assay [12] is Vitamin D3 receptor (Homo sapiens) (UniProt P11473). The assay is described as follows: qHTS assay to identify small molecule antagonists of the vitamin D receptor (VDR) signaling pathway (AID 743223; active = well fitted inhibition curve with a large enough effect in the signal ratio in the repeat runs, not every such curve was filed as active; the % refers to the signal ratio). Summed up: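 VDR-bla cells were plated, incubated 4 h at 37C, then given compound and 1alpha,25-dihydroxyvitamin D3 (3 nM final). After 16 h at 37C, LiveBLAzer B/G FRET substrate was added for 2 h at room temperature and fluorescence read.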

A short description of assay [13]: qHTS assay to identify small molecule antagonists of the vitamin D receptor (VDR) signaling pathway - cell viability counter screen (AID 743225). Note: nearly all actives have a fitted effect of over 50% in size. Note: potency is the fitted concentration of half-maximal effect. Summed up: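 VDR-bla HEK 293T cells, 4 h pre-incubation at 37C, then compound plus 1-alpha,25-dihydroxyvitamin D3 (3 nM final) for 16 h. After the beta-lactamase FRET read, CellTiter-Glo was added to the same wells; luminescence after 30 min at room temperature.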

Assay [14] addresses Retinoic acid receptor RXR-alpha (Homo sapiens) (UniProt P19793). Nature of the assay: qHTS assay to identify small molecule agonists of the RXR signaling pathway (AID 1159527; calls by dose curve; note: nearly all actives have a fitted effect of over 35% in size). The procedure, abridged:
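GeneBLAzer RXR-alpha-UAS-bla HEK 293T cells in medium with 2% charcoal-stripped FBS, pre-incubated 5 hr at 37 C, then exposed to compounds 16 hr. Beta-lactamase reporter read by FRET substrate, 2 hr room temperature, 460/530 nm emission.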

Assay [15] addresses Vitamin D3 receptor (Homo sapiens) (UniProt P11473). The assay is described as follows: qHTS assay to identify small molecule agonists of the vitamin D receptor (VDR) signaling pathway (AID 743222; calls by dose curve). The procedure, abridged:
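Fluorescence from cleaved LiveBLAzer B/G FRET substrate served as readout. VDR-bla cells had been treated 16 h at 37C with test compounds in DMSO, following a 4 h settling period, and substrate was loaded for 2 h at RT.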

A short description of assay [16]: qHTS assay to identify small molecule agonists of the vitamin D receptor (VDR) signaling pathway - cell viability counter screen (AID 743224). Note: nearly all actives have a fitted effect of over 50% in size. Note: potency is the fitted concentration of half-maximal effect. Summed up: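 Compounds were pin-transferred onto VDR-bla cells plated 4 h earlier; following 16 h incubation at 37C, cell viability was quantified by CellTiter-Glo luminescence after 30 min at room temperature.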
The nature of assay [17]: qHTS assay to identify small molecule agonists of the peroxisome proliferator-activated receptor delta (PPARd) signaling pathway - cell viability counter screen (AID 743211). Note: nearly all actives have a fitted effect of over 55% in size. Note: potency is the fitted concentration of half-maximal effect. Summed up: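 PPARd-bla HEK293H cells (UAS-beta-lactamase reporter) were treated with compounds for 17 h at 37 C. Viability was then read in the same wells by CellTiter-Glo luminescence after 30 min at room temperature.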

Assay [18] has as its target Bile acid receptor (Homo sapiens) (UniProt Q96RI1). The assay is described as follows: qHTS assay to identify small molecule antagonists of the farnesoid-X-receptor (FXR) signaling pathway (AID 743217; active = well fitted inhibition curve with a large enough effect in the signal ratio in the repeat runs, not every such curve was filed as active; the % refers to the signal ratio). Summed up: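 Screen of the Tox21 10K library in quantitative HTS format using FXR-UAS-bla HEK 293T reporter cells. Agonist chenodeoxycholic acid, 50 uM final, added with compounds; 16 h incubation at 37 °C; beta-lactamase FRET fluorescence measured.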

Assay [19] shares this target. The assay is described as follows: qHTS assay to identify small molecule agonists of the farnesoid-X-receptor (FXR) signaling pathway (AID 743220; active = well fitted activation curve with a large enough effect in the signal ratio in the repeat runs, not every such curve was filed as active; the % refers to the signal ratio). The procedure, abridged: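 FXR-UAS-bla HEK 293T cells carrying a UAS-driven beta-lactamase reporter were plated for 5 h at 37C/5% CO2, then exposed to DMSO-dissolved Tox21 10K compounds for 16 h at 37C. A LiveBLAzer B/G FRET substrate was loaded for 2 h at room temperature before fluorescence reading.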

Sequence of Retinoic acid receptor RXR-alpha (Homo sapiens) (P19793 whole entry, looked up): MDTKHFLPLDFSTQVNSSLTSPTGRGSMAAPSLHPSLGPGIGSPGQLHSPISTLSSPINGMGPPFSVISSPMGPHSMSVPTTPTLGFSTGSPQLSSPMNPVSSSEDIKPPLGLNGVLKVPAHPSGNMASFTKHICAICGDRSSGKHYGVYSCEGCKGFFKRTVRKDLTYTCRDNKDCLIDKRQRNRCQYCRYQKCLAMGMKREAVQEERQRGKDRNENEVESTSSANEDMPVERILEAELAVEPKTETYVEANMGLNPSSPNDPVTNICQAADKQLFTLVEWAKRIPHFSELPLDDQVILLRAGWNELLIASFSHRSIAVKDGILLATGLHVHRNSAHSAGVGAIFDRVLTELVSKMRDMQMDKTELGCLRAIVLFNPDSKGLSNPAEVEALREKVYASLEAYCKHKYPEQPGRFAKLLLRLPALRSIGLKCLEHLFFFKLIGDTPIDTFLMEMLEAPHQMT
Sequence of Vitamin D3 receptor (Homo sapiens) (P11473 whole entry, looked up): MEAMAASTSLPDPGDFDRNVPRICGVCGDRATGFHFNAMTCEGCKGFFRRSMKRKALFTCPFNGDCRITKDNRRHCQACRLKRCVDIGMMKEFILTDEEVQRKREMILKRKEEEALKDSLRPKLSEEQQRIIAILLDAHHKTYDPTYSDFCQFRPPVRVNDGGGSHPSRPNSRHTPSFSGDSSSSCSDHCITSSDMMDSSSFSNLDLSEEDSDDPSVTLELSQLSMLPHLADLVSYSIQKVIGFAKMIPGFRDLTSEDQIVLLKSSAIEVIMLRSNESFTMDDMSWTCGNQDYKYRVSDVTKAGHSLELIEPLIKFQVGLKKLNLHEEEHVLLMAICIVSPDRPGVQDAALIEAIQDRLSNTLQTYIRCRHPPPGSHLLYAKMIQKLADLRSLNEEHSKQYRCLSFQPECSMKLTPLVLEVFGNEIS
Sequence of Peroxisome proliferator-activated receptor delta (Homo sapiens) (Q03181 whole entry, looked up): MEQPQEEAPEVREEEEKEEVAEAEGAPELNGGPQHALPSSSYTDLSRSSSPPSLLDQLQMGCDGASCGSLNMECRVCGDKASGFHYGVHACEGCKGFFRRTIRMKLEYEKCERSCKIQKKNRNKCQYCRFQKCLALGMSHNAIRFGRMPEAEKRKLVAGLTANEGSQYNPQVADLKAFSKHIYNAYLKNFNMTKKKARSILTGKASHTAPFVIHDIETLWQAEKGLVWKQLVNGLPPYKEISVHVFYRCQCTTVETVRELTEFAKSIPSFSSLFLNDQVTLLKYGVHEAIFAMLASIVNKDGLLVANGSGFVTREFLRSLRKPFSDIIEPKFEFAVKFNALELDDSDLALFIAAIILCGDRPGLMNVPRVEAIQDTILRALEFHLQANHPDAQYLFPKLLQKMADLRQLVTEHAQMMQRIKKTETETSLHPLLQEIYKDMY
Sequence of Bile acid receptor (Homo sapiens) (Q96RI1 whole entry, looked up): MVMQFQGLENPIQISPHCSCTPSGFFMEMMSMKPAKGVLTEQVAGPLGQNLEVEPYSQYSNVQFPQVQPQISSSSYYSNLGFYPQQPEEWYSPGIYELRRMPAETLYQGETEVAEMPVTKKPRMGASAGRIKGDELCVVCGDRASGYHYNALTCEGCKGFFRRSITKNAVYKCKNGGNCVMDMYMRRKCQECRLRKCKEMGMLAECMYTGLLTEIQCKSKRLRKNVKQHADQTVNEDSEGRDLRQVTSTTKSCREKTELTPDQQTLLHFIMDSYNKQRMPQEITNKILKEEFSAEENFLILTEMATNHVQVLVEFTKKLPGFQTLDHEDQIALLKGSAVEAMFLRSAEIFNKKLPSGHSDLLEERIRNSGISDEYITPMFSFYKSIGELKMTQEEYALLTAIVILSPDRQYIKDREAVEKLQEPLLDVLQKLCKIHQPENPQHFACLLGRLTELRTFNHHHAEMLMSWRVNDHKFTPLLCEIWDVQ

Turning to `O=C(O)c1cc(-c2ccc(F)cc2F)ccc1O`, the Potency entry in assay [1], in assay [2], in assay [3], in [4], in assay [5] and in [6] was “inactive” throughout. The Potency result in assay [7] is “inactive”.

Take `COc1cc(C)ccc1O`: the Potency entry in assay [8], in assay [9], in [10], in [1], in [11] and in assay [12] was “inactive” throughout. The Potency result in assay [13], in [2], in assay [3], in [4], in assay [5] and in assay [6] was “inactive” in each case. The Potency result in [7] and in assay [14] was “inactive” throughout.

For `C1CCC(SSC2CCCCC2)CC1`, the Potency result in [8], in assay [9], in assay [10], in [11], in assay [15] and in assay [16] was “inactive” throughout. The Potency result in assay [13], in [2], in assay [3], in [4], in [5] and in assay [6] was “inactive” each time. For the same compound, the Potency entry in assay [7] and in [14] was “inactive” throughout.

Regarding `CC(C)(C)c1ccc(C(O)CCCN2CCC(C(O)(c3ccccc3)c3ccccc3)CC2)cc1` (configuration not stated), the Potency is 10.6 µM (active) in [17]; 7.5 µM (active) in assay [9]; 10.6 µM (active) in assay [1]; 13.3 µM (active) in [16]; 21.3 µM (active) in assay [2]; 21.3 µM (active) in assay [3]. For the same compound, the values for the Potency in [4] and in assay [5] were 18.8 µM (active) and 13.3 µM (active), respectively. For the same compound, the Potency result in [12], in assay [13], in assay [6] and in [7] was “inactive” each time.

As for `CCC(C)n1ncn(-c2ccc(N3CCN(c4ccc(OC[C@H]5CO[C@](Cn6cncn6)(c6ccc(Cl)cc6Cl)O5)cc4)CC3)cc2)c1=O` (some centres not stated), the Potency result in assay [8], in assay [10], in [11], in [12], in [16] and in [13] was “inactive” in each case. Moreover, the Potency result in assay [2], in assay [3], in [4], in assay [6] and in assay [7] was “inactive” throughout. The Potency is 2.11 µM (active) in [9] and 1.19 µM (active) in assay [5].

`C=Cc1ccccc1C=C`: the Potency result in assay [17], in assay [8], in assay [9], in assay [10], in assay [18] and in assay [1] was “inactive” each time. For the same compound, the Potency result in assay [19], in assay [11], in [15], in assay [12], in assay [16] and in [13] was “inactive” throughout. The Potency entry in assay [2], in [3], in assay [4], in assay [5], in [6] and in assay [7] was “inactive” throughout.

As for `C#CC1(O)CC[C@H]2[C@@H]3CCC4=CCCC[C@@H]4[C@H]3CC[C@@]21C` (some centres not stated), the Potency in [17] was 11.9 µM (active); in [9], 26.6 µM (active); in assay [1], 23.7 µM (active); in [16] it was 49 µM (active) and 23.7 µM (active); in [13] it was 21.3 µM (active); in assay [2], 13.4 µM (active). The Potency in assay [3] was 49 µM (active) and 10.7 µM (active); in [4] it was 61.1 µM (active) and 26.6 µM (active); in assay [5], 43.3 µM (active) and 23.7 µM (active); in assay [6] it was 43.6 µM (active) and 15.1 µM (active). In addition, the Potency entry in assay [8] and in assay [19] was “inactive” in each case.

Turning to `COc1ccc(NC(=O)CC(C)=O)cc1`, the Potency result in assay [17], in assay [8], in assay [9], in assay [10], in assay [1] and in assay [11] was “inactive” each time. Moreover, the Potency entry in assay [15], in assay [12], in assay [16], in assay [13], in assay [2] and in [3] was “inactive” each time. Also, the Potency entry in assay [4], in [5], in assay [6], in assay [7] and in assay [14] was “inactive” throughout.
